A short description of assay [1]: Drug repurposing screens with cells derived from glioblastoma tumor samples (AID 1345199). Also: nearly all actives have a fitted effect of over 40% in size. Also: potency is read from the fitted curve at half-maximal effect. As to activity, negative = cell killing: % is scaled to controls: 0 for no effect and ±100 for the full control effect. Conditions: GBM patient neurospheres viability, ATP luminescence, 48 h. In outline:
(§1)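 Primary testing used CD133+ neurospheres from four GBM patients, seven concentrations, 48 h exposure and ATP-based viability; confirmation added three slower-growing patient lines.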

The test system of assay [2] is astro (control astrocytes). Described as above. The following applies: viability, ATP luminescence, 48 h; series mostly up to 45.9 µM. In outline:
as §1

Assay [3] deals with Nuclear receptor subfamily 1 group I member 2 (Rattus norvegicus) (UniProt Q9R1A7). Kind of assay: qHTS assay for small molecule activators of the rat pregnane X receptor (rPXR) signaling pathway (AID 651751; call rule not given here; also: 0% is about no effect). The following applies: rPXR reporter cells, luciferase (One-Glo), 24 h. In general terms: Quantitative high-throughput screening tests each substance at several concentrations.

Assay [4] is described as follows: qHTS assay for small molecule activators of the human pregnane X receptor (PXR) signaling pathway (AID 720659; call rule not given here; also: 0% is about no effect). Conditions: DPX-2 HepG2 CYP3A4-luciferase, 24 h; series mostly up to 92.3 µM.
Where [5] appears, read: at 45.9 µM (top of the series), tumour line B.
[6] abbreviates: at 45.9 µM (top of the series), tumour line D.
Where [7] appears, read: at 46 µM (top of the series), tumour line A.
The mark [8] stands for this setting: at 46.1 µM (top of the series), tumour line C.
Setting [9] is: at 20 µM (top of the series), tumour line C.
Setting [10] is: at 21.2 µM (top of the series), tumour line B.
The mark [11] stands for this setting: at 21.2 µM (top of the series), tumour line D.
Setting [12] is: at 21.3 µM (top of the series), tumour line A.

Values joined by “and” are separate entries in the source; they are usually repeats but may differ in a detail not shown here. Equal values may be shown once. A number with no mark means an inactive call. Inconclusive results are not listed. Active and inactive are the calls of the source. Unless noted, calls follow the shape of the dose curve; as a rule, active = well fitted inhibition curve with a large enough effect; inconclusive = small, poorly fitted or top-dose-only effect; inactive = flat fitted curve, though single readings scatter. Where a SMILES comes first, the peptide text is derived from it. Bridges are numbered along the chain shown (N, C = ends). [ ]: non-standard residue; d: D form. The star is where a group is joined. X2 = CC[C@H](C)CCCCC(=O)*; Dab = NCC[C@H](N)C(=O)O

Sequence of Nuclear receptor subfamily 1 group I member 2 (Rattus norvegicus) (Q9R1A7 whole entry, looked up): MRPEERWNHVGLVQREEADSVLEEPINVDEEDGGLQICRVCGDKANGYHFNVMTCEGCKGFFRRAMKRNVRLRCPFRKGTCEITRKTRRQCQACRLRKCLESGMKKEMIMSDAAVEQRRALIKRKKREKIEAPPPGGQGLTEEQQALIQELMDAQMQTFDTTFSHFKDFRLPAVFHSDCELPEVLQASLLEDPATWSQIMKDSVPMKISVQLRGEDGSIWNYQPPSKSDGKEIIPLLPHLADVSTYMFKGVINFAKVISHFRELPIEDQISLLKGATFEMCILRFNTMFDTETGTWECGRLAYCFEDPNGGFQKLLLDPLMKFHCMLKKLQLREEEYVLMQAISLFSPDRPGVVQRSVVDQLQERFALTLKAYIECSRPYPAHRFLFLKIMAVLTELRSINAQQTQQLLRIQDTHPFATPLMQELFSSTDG

As to `OB(O)O`, the activity, negative = cell killing in assay [1] (setting [5]) is -12.9%; in assay [1] (setting [6]), -13.8%; in assay [1] (setting [7]), -26.5%; in assay [1] (setting [8]), 5.29%. Moreover, the Potency result in assay [2] is “inactive”. For the same compound, the max response in assay [3] is 1.69% and 5.36%. The result in assay [4] was inactive.

`CC[C@H](C)[C@@H]1NC(=O)[C@H](Cc2ccc(O)cc2)NC(=O)[C@@H](N)CSSC[C@@H](C(=O)N2CCC[C@H]2C(=O)N[C@@H](CC(C)C)C(=O)NCC(N)=O)NC(=O)[C@H](CC(N)=O)NC(=O)[C@H](CCC(N)=O)NC1=O`: the activity, negative = cell killing in assay [1] (setting [5]) is -4.51%; in assay [1] (setting [6]), -1.96%; in assay [1] (setting [7]) it was -11.4%; in assay [1] (setting [8]), -6.16%. Further, the Potency entry in assay [2] was “inactive”.

Turning to `CC[C@H](C)CCCCC(=O)N[C@@H](CCN)C(=O)N[C@H](C(=O)N[C@@H](CCN)C(=O)N[C@H]1CCNC(=O)[C@@H]([C@H](C)O)NC(=O)[C@H](CCN)NC(=O)[C@H](CCN)NC(=O)[C@H](CC(C)C)NC(=O)[C@@H](CC(C)C)NC(=O)[C@H](CCN)NC1=O)[C@@H](C)O` (X2-[Dab]T[Dab][Dab][Dab][dL]L[Dab][Dab][dT]; lactam 4-C), the activity, negative = cell killing in assay [1] (setting [9]) is 7.06%; in assay [1] (setting [10]), -0.409%; in assay [1] (setting [11]), -6.08%; in assay [1] (setting [12]), -17.3%. Moreover, the Potency result in assay [2] is “inactive”.

Turning to `NC[C@H]1O[C@H](O[C@H]2[C@H](O)[C@@H](O[C@H]3O[C@H](CO)[C@@H](O)[C@H](N)[C@H]3O)[C@H](N)C[C@@H]2N)[C@H](O)[C@@H](O)[C@@H]1O`, the activity, negative = cell killing was 3.71% in assay [1] (setting [9]), -14.2% in assay [1] (setting [10]), 0.603% in assay [1] (setting [11]) and -23.6% in assay [1] (setting [12]). For the same compound, the Potency result in assay [2] was “inactive”.

For the compound `CCC(Oc1ccccc1)C(=O)N[C@@H]1C(=O)N2[C@@H]1SC(C)(C)[C@@H]2C(=O)O` (stereo not given in full), the activity, negative = cell killing was -4.6% in assay [1] (setting [5]), -5.25% in assay [1] (setting [6]), -9.92% in assay [1] (setting [7]) and -0.932% in assay [1] (setting [8]). In assay [2], the Potency result was “inactive”.

As to `FCOC(C(F)(F)F)C(F)(F)F`, the activity, negative = cell killing in assay [1] (setting [5]) is -14%; in assay [1] (setting [6]), -24.3%; in assay [1] (setting [7]), -28%; in assay [1] (setting [8]), -24.9%. For the same compound, in assay [2], the Potency entry is “inactive”.

With `CC1=CCC2CC1C2(C)C` (stereo not given), the activity, negative = cell killing in assay [1] (setting [5]) is -2.1%; in assay [1] (setting [6]) it was 2.05%; in assay [1] (setting [7]) it was -19.4%; in assay [1] (setting [8]), 11.1%. Also, in assay [2], the Potency result is “inactive”. Besides, in assay [3], the max response was 1.07%. Further, the call in assay [4] was inactive.

Consider `Nc1ncnc2c1ncn2[C@H]1CC[C@@H](CO)O1`, for which the activity, negative = cell killing in assay [1] (setting [5]) is -7.29%; in assay [1] (setting [6]), -3.43%; in assay [1] (setting [7]), -28.3%; in assay [1] (setting [8]), -20.8%. Also, the Potency entry in assay [2] was “inactive”. The max response in assay [3] is -2.84% and -0.199%. Further, the call in assay [4] was inactive.

As for `CCC(C)[C@@H](N)C(=O)O` (stereo not given in full), the activity, negative = cell killing in assay [1] (setting [5]) is -9.25%; in assay [1] (setting [6]), -6.09%; in assay [1] (setting [7]) it was -16.7%; in assay [1] (setting [8]), 10.2%. For the same compound, the Potency result in assay [2] is “inactive”.

With `CC[C@H]1OC(=O)[C@H](C)[C@@H](O[C@H]2C[C@@](C)(OC)[C@@H](O)[C@H](C)O2)[C@H](C)[C@@H](O[C@@H]2O[C@H](C)C[C@H](N(C)C)[C@H]2O)[C@](C)(O)C[C@@H](C)CN(C)[C@H](C)[C@@H](O)[C@]1(C)O`, the activity, negative = cell killing in assay [1] (setting [5]) was -13.7%; in assay [1] (setting [6]), -25.4%; in assay [1] (setting [8]), -5.95%. Moreover, in assay [1] (tumour line A), the Potency is 5.01 µM (active). In addition, in assay [2], the Potency result is “inactive”. In addition, the max response in assay [3] is -1.6%. Also, the call in assay [4] was inactive.

In the case of `C/C=C/C=C/C(=O)O`, the activity, negative = cell killing in assay [1] (setting [5]) is 2.26%; in assay [1] (setting [6]) it was -15.1%; in assay [1] (setting [7]) it was -7.83%; in assay [1] (setting [8]) it was -7.57%. Besides, the Potency entry in assay [2] is “inactive”.

On to `CCC(C(=O)NC(N)=O)c1ccccc1` (stereo not given), for which the activity, negative = cell killing was -5.95% in assay [1] (setting [5]), -2.75% in assay [1] (setting [6]), -8.52% in assay [1] (setting [7]) and -14.2% in assay [1] (setting [8]). Besides, the Potency result in assay [2] is “inactive”.

As to `CC(C)CCC[C@@H](C)[C@H]1CC[C@H]2[C@@H]3CC=C4C[C@@H](O)CC[C@]4(C)[C@H]3CC[C@]12C`, the activity, negative = cell killing in assay [1] (setting [5]) is -9.94%; in assay [1] (setting [6]) it was -4.88%; in assay [1] (setting [7]), -8.25%; in assay [1] (setting [8]), 1.16%. Further, the Potency result in assay [2] is “inactive”. For the same compound, the max response in assay [3] was -2.23%. Further, the outcome in assay [4] was inactive.

Take `CC(C)[C@@H]1CC[C@@H](C)C[C@H]1O`: the activity, negative = cell killing is -7.27% in assay [1] (setting [5]), 3.66% in assay [1] (setting [6]), -18.1% in assay [1] (setting [7]) and -14.4% in assay [1] (setting [8]). For the same compound, the Potency result in assay [2] is “inactive”. Also, the max response in assay [3] is -1.32%. Besides, the outcome in assay [4] was inactive.

As for `c1ccc2ccccc2c1`, the activity, negative = cell killing in assay [1] (setting [5]) was -9.97%; in assay [1] (setting [6]) it was 9.45%; in assay [1] (setting [7]) it was -4.53%; in assay [1] (setting [8]) it was -18.3%. The Potency result in assay [2] is “inactive”. The max response in assay [3] is -1.58% and 3.23%.

Regarding `CCOC(C)OCC`, the activity, negative = cell killing in assay [1] (setting [5]) is -4.71%; in assay [1] (setting [6]), -10.7%; in assay [1] (setting [7]), -12.1%; in assay [1] (setting [8]) it was -14.4%. Further, the Potency entry in assay [2] is “inactive”. Also, in assay [3], the max response is 0.058%. Besides, the result in assay [4] was inactive.

The values are drawn from PubChem BioAssay (NCATS).
